# Laboratory results published in ChEMBL document CHEMBL4513146, “CO-ADD screening of Karazin Kharkiv National University (Ukraine) compounds”.
# Entries with a potency or affinity are not part of this list.
# Key:
# Staphylococcus aureus = conditions: Concentration 32 ug.mL-1;; ASSAY_TEST Inhibition of Bacterial Growth; detection method Absorption (OD600); MEDIA CAMHB; plate type 384well; NBS; CORNING #3640; time 18 hr
# Escherichia coli = conditions: Concentration 32 ug.mL-1;; ASSAY_TEST Inhibition of Bacterial Growth; detection method Absorption (OD600); MEDIA CAMHB; plate type 384well; NBS; CORNING #3640; time 18 hr
Compound,Inhibition (Staphylococcus aureus),Inhibition (Escherichia coli)
O=S(=O)(c1ccc2nncn2c1)N(Cc1cccc(Cl)c1)c1ccc2c(c1)OCO2,4.03%,-10.92%
Cc1ccc(Oc2nccn3c(=O)n(CC(=O)Nc4cc(F)ccc4F)nc23)cc1,15.96%,-1.03%
COc1ccccc1Cn1c(=O)c2sccc2n2c(=O)n(Cc3cccc(Br)c3)nc12,-9.99%,-1.02%
C=Cc1ccc(CN(c2cccc(Cl)c2)S(=O)(=O)c2cccn3c(C)nnc23)cc1,-18.32%,-14.37%
Cc1ccc(NC(=O)Cn2nc3ccc(SC4CCCCC4)nn3c2=O)cc1,-13.21%,-13.34%
COc1ccc(OC)c(NC(=O)Cn2nc3c(Sc4ccccc4)nc4ccccc4n3c2=O)c1,6.17%,-0.83%
COc1cc(OC)c(NC(=O)Cn2nc3c(Oc4ccccc4)nccn3c2=O)cc1Cl,-15.01%,-15.59%
COc1cc(NC(=O)CSc2nnc3c(=O)n(-c4ccc(C)c(C)c4)ccn23)cc(OC)c1,3.54%,-13.82%
CCCCN(C)c1ccc2nnc(CCc3nc(-c4ccc(C(F)(F)F)cc4)no3)n2n1,7.8%,-3.35%
CC(=O)c1ccc(NC(=O)Cn2nc3c(Sc4ccc(C)cc4C)nccn3c2=O)cc1,-12.01%,-21.11%
COc1ccccc1-n1ccn2c(SCC(=O)Nc3ccc(C)c(F)c3)nnc2c1=O,12%,-1.35%
Cc1nnc2c(=O)n(CC(=O)Nc3ccc(F)cc3)c3ccccc3n12,15.51%,1.65%
Cc1nnc2ccc(S(=O)(=O)N(Cc3ccccc3)c3ccc(F)cc3)cn12,-4.97%,-1.95%
COc1ccc(N(Cc2cccc(C)c2)S(=O)(=O)c2ccc3nnc(C)n3c2)cc1,2.37%,-2.14%
O=S(=O)(Nc1ccc2c(c1)OCCO2)c1ccc2nncn2c1,11.97%,-4.23%
Cc1ccc(-c2ccc3nn(Cc4nc(-c5ccc(Cl)cc5)no4)c(=O)n3n2)cc1C,0%,-6.42%
CCc1nnc2c(SCC(=O)Nc3cccc(Br)c3)nc3ccccc3n12,1.73%,-7.45%
CCc1ccccc1NC(=O)Cn1nc2n(CCC(C)C)c(=O)c3sccc3n2c1=O,-2.34%,-9.52%
Cc1ccc(C)c(-c2cc3c4nnc(SCC(=O)Nc5cccc(Br)c5)n4ccn3n2)c1,0.42%,-9.35%
CCc1ccccc1NC(=O)CSc1nnc2ccc(C(=O)Nc3cccc(F)c3)cn12,19.17%,1.35%
O=C(Cn1nc2ccc(Sc3ccccc3)nn2c1=O)Nc1ccc(Cl)cc1,14.57%,0.83%
COc1ccc(N(Cc2cccc(Cl)c2)S(=O)(=O)c2ccc3nncn3c2)cc1,-10.84%,-8.34%
COc1cccc(-n2ccn3c(SCc4ccc(F)cc4)nnc3c2=O)c1,5.89%,-10.24%
COc1ccc(N(Cc2cccc(C)c2)S(=O)(=O)c2ccc3nncn3c2)cc1,-29.14%,-12.64%

Compound,Inhibition (Staphylococcus aureus),Inhibition (Escherichia coli)
COC(=O)c1ccc(NC(=O)Cn2nc3ccc(S(=O)(=O)c4ccccc4)nn3c2=O)cc1,-1.97%,-13.66%
Cc1nnc2c(=O)n(CC(=O)Nc3ccccc3Br)c3ccccc3n12,16.36%,5.04%
Cc1cc2nn(CC(=O)NCc3ccco3)c(=O)n2c(Nc2ccc(C)c(F)c2)n1,0.2%,-8.01%
COc1cccc(CN(c2ccc(C(C)C)cc2)S(=O)(=O)c2cccn3cnnc23)c1,7.94%,-1.44%
O=c1c2sccc2n2c(=O)n(Cc3cccc(Cl)c3)nc2n1Cc1cccs1,18.24%,-5.83%
COc1ccc(N2CCN(C(=O)Cn3nc4c(Oc5ccc(C)cc5)nccn4c3=O)CC2)cc1,4.51%,-5.74%
O=C(Cn1nc2c3cc(-c4ccc(Cl)cc4)nn3ccn2c1=O)Nc1ccc2c(c1)OCO2,8.69%,2.9%
O=C(Cn1nc2c(N3CCOCC3)nccn2c1=O)NCc1cccs1,22.65%,1.24%
CCc1cccc(C)c1NC(=O)CSc1nnc2ccc(C(=O)Nc3cccc(F)c3)cn12,1.86%,2%
COc1cccc(Sc2nc3ccccc3n3c(=O)n(CC(=O)Nc4cccc(C#N)c4)nc23)c1,2.4%,-6.13%
COc1ccccc1NC(=O)Cn1nc2n(CCCOC(C)C)c(=O)c3ccccc3n2c1=O,11.96%,2.24%
Cc1ccc(C)c(NC(=O)Cn2nc3c4cc(-c5ccc(C)c(C)c5)nn4ccn3c2=O)c1,4.52%,-6.72%
CCCCn1c(=O)c2sccc2n2c(=O)n(CC(=O)c3ccc(OC)cc3)nc12,3.9%,0.74%
Cc1cccc(-c2nc(CSc3nc4ccccc4n4c(C(C)C)nnc34)c(C)o2)c1,9.08%,2.13%
CCN(CCCNC(=O)CCc1nnc2ccc(-c3ccccc3)nn12)c1ccccc1,5.66%,4.87%
O=c1c2sccc2n2c(=O)n(Cc3ccccc3Cl)nc2n1CCc1ccccc1,10.44%,0.77%
CCc1nnc2c(SCC(=O)Nc3cccc(C(C)=O)c3)nc3ccccc3n12,2.41%,4.71%
Cc1cc2nn(CC(=O)N3CCCC3)c(=O)n2c(Nc2ccc(C)c(F)c2)n1,5.2%,-7.93%
CC1CCCN(c2nccn3c(=O)n(CC(=O)Nc4ccc5c(c4)OCO5)nc23)C1 (configuration not stated),-13.51%,-11.79%
CCOC(=O)N1CCN(C(=O)CCc2nnc3c4cc(-c5ccc(F)cc5)nn4ccn23)CC1,10.85%,2.2%
CCCCN(CC)C(=O)CSc1nnc2c(=O)n(Cc3ccccc3F)ccn12,1.71%,-7.34%
O=C(Cn1nc2c(Sc3ccccc3)nccn2c1=O)Nc1cccc(Cl)c1F,9.57%,-0.62%
Cc1cccc(Sc2nccn3c(=O)n(CC(=O)N4CCN(c5ccccc5)CC4)nc23)c1,12.14%,-10.39%
Cc1cc(C)cc(N(Cc2ccccc2)S(=O)(=O)c2cccn3c(C)nnc23)c1,-1.33%,-7.5%

Compound,Inhibition (Staphylococcus aureus),Inhibition (Escherichia coli)
O=c1n(Cc2cccc(C(F)(F)F)c2)nc2c(S(=O)(=O)N3CCCCCC3)cccn12,5.28%,-7.6%
CCc1ccccc1Sc1nccn2c(=O)n(CC(=O)Nc3ccc(OC)c(Cl)c3)nc12,1.89%,-5.89%
Cc1cc(C)cc(Nc2nc(C)cc3nn(CC(=O)NCc4ccco4)c(=O)n23)c1,4.89%,-6.71%
C=Cc1ccc(CN(c2ccc(C(C)C)cc2)S(=O)(=O)c2cccn3c(C)nnc23)cc1,-12.1%,1.96%
CC(C)Cn1c(=O)c2sccc2n2c(=O)n(Cc3ccc(N4CCCC4=O)cc3)nc12,-1.91%,-2.57%
Cc1cc(C)cc(Nc2nc(C)cc3nn(CC(=O)Nc4cccc(Cl)c4)c(=O)n23)c1,6.53%,-7.17%
NC(=O)Cn1nc2n(CCC(=O)NC3CCCCC3)c(=O)c3ccccc3n2c1=O,4.99%,0.77%
CC1CCCN(c2nccn3c(=O)n(CC(=O)Nc4ccc(Br)cc4F)nc23)C1 (configuration not stated),12.44%,0.2%
CC(C)c1ccc(NC(=O)Cn2nc3c(N4CCCCC4)nccn3c2=O)cc1,-8.03%,-4.05%
CC(C)c1ccc(NC(=O)CSc2nnc3c(=O)n(-c4ccccc4)ccn23)cc1,3.45%,-7.12%
O=C(CSc1nnc2c(=O)n(-c3ccccc3)ccn12)Nc1cc(F)ccc1F,5.32%,-13.66%
CC(C)c1ccc(CNC(=O)CCc2nnc3c(N4CCCCC4)nc4ccccc4n23)cc1,3.73%,-5.19%
CCCCn1c(=O)c2sccc2n2c(CCC(=O)Nc3ccc(OC(F)(F)F)cc3)nnc12,0.43%,-8.31%
CCc1ccc(NC(=O)Cn2nc3n(Cc4cccs4)c(=O)c4sccc4n3c2=O)cc1,-0.38%,5.1%
Cc1ccc(NC(=O)CSc2nc3ccccc3n3c(C(C)C)nnc23)c(Cl)c1,-3.19%,-0.25%
Cc1ccc(-c2cc3c4nn(CC(=O)NCc5ccccc5)c(=O)n4ccn3n2)cc1C,-8%,-9.14%
Cc1cc(C)cc(N(Cc2cc(C)ccc2C)S(=O)(=O)c2cccn3c(C)nnc23)c1,6.88%,-2.32%
CCc1cccc(NC(=O)Cn2nc3nc(N4CCCCCC4)ccn3c2=O)c1,0.41%,-5.25%
Cc1cccc(CN(c2cc(C)cc(C)c2)S(=O)(=O)c2cccn3c(C)nnc23)c1,6.42%,-0.75%
Cc1nnc2c(SCC(=O)Nc3ccc(F)cc3F)nc3ccccc3n12,11.73%,2.93%
Cc1ccc(Nc2cc(C)n3c(=O)n(Cc4cc(=O)n5ccccc5n4)nc3n2)cc1F,9.94%,-6.14%
C=Cc1ccc(CSc2nnc3c(=O)n(-c4ccc(Br)cc4)ccn23)cc1,2.47%,-8.25%
Cc1ccc(NC(=O)Cn2nc3ccc(SC(C)C)nn3c2=O)c(Cl)c1,-9.9%,1.89%
